Activity calls are given as the source filed them. Calls follow the shape of the dose curve; as a rule, active = well fitted curve in the direction sought with a large enough effect; inconclusive = small, poorly fitted or top-dose-only effect, or another doubt; inactive = no such curve, though single readings can be large or run the other way.

This note sets out measurements from PubChem BioAssay (NCATS).

A short description of this test: qHTS for compounds that reverse cellular toxicity of Amyloid beta (A-beta) peptide in yeast: LOPAC Validation Assay (AID 720559). Conditions: yeast expressing A-beta; series mostly up to 46.1 µM; growth rescue, positive = activation: at the top concentration. From the text:
The A-beta peptide is produced by the processing of the amyloid precursor protein (APP) by two proteases, beta and gamma secretases. […] A-beta42 is regarded as the most amyloidogenic form due to its hydrophobicity; however, precisely how A-beta42 induces neurotoxicity is unclear. To understand further this biology and its potential therapeutic implications for human neurodegenerative disease, a quantitative high-throughput screen for compounds that reverse the cellular toxicity of the A-beta peptide was developed.
A yeast based screen was used because it recapitulates the salient feature of protein mis-folding disorder accurately. This cell-based phenotypic screen provides a significant, unbiased advantage by letting the compounds and models inform us which proteins or pathways are most relevant. The ideal chemical candidates would therefore have activity in both our primary yeast and secondary neuronal toxicity assays, as well as in mouse models. They will be valuable tools for dissecting diverse protein homeostasis pathologies and could potentially become the focus for future pre-clinical development. For this […] assay, inhibition of A-beta rescues the toxic effect in the yeast cell, resulting in increase of signals.
NIH Chemical Genomics Center [NCGC]
NIH Molecular Libraries Probe Centers Network [MLPCN]
Assay Submitter (PI): Susan Lindquist, Whitehead Institute, Massachusetts Institute of Technology
[1] Vassar R,et al (1999). Beta-secretase cleavage of Alzheimer's amyloid precursor protein by the transmembrane aspartic protease BACE. Science. 286: 735-741.
[2] Yan R, et al (1999). Membrane-anchored aspartyl protease with Alzheimer's disease beta-secretase activity. Nature.
Two and a half microliter / well of yeast growth medium were dispensed in a 1536 assay plate. Compounds were pinned using the Kalypsys robotic system followed by addition of 2.5 uL / well yeast solution. The assay plates were incubated at 30 C. After 48 hr, the absorbance signal at 600 nm was obtained using the PerkinElmer ViewLux plate reader to assess yeast growth. The data was normalized to the positive control of an equimolar mixture of ferric chloride (FeCl3) and clioquinol and to the negative control DMSO.
In general terms: Quantitative high-throughput screening tests each substance at several concentrations.
With `CN1C2CCC1CC(OC(=O)c1c[nH]c3ccccc13)C2` (centres undefined), the “growth rescue, positive = activation” value was -2.87% (inactive).
Consider `N[C@@H](Cc1cnc[nH]1)C(=O)O`, for which the “growth rescue, positive = activation” value was -3.12% (inactive).
On to `COc1cc(NS(C)(=O)=O)ccc1Nc1c2ccccc2nc2ccccc12`, for which the “growth rescue, positive = activation” value is -1.31% (inactive).
Consider `CNCCC(Oc1ccccc1C)c1ccccc1` (centres undefined), for which the “growth rescue, positive = activation” value was 3.18% (inactive).
The same measure for `O=C(O)c1cc2cc(Cc3cccnc3)ccc2o1`: -1.07% (inactive); for `CC(=O)O[C@H]1C[C@@H]2CC[C@@H]3[C@H](CC[C@@]4(C)[C@H]3C[C@H]([N+]3(C)CCCCC3)[C@@H]4OC(C)=O)[C@@]2(C)C[C@@H]1[N+]1(C)CCCCC1`: -6.63% (inactive).
The same measure for `O=C1CCC(c2ccc(-n3ccnc3)cc2)=NN1`: 0.0152% (inactive).
With `Nc1cc(Cl)c(NC2=NCCN2)c(Cl)c1` the figure was -2.9% (inactive); with `COc1cc2c(cc1O)CC[C@@H]1[C@@H]2CC[C@]2(C)[C@@H](O)CC[C@@H]12`, -15% (inactive); with `CC(C)C[C@H]1C(=O)N2CCC[C@H]2[C@]2(O)O[C@](NC(=O)[C@@H]3C=C4c5cccc6[nH]c(Br)c(c56)C[C@H]4N(C)C3)(C(C)C)C(=O)N12`, -7.28% (inactive).
As for `CC(C)COC(=O)OCN1C(=O)CN(CCN2CC(=O)N(COC(=O)OCC(C)C)C(=O)C2)CC1=O`, the “growth rescue, positive = activation” value is -11.9% (inactive).
With `CC1(C)CCC(NC(=O)[C@@H](N)CCC(=O)O)CC1`, the “growth rescue, positive = activation” value was -5.6% (inactive).
The same measure for `CCC(NC(C)C)C(O)c1ccc(O)c(O)c1` (centres undefined): 7.64% (inactive); for `C[N+]1(CCCCC[N+]2(C)CCCC2)CCCC1`: -11.1% (inactive); for `COC(=O)[C@H]1[C@H]2C[C@H]3c4[nH]c5ccccc5c4CCN3C[C@H]2CC[C@@H]1O`: -6.77% (inactive).
With `Oc1ccc(O)cc1` the figure was 6.88% (inactive); with `C[C@]12CC[C@@H]3c4ccc(O)cc4CC[C@H]3[C@@H]1CC[C@@H]2O`, -11.3% (inactive); with `C[C@@H]1C(=O)NC2=Nc3cccc(Cl)c3CN21`, -9.51% (inactive).
Turning to `CC[C@H](C)C(=O)O[C@H]1CCC=C2C=C[C@H](C)[C@H](CC[C@@H]3C[C@@H](O)CC(=O)O3)[C@H]21`, the “growth rescue, positive = activation” value was 15.5% (inactive).
With `C1CCc2nnnn2CC1`, the “growth rescue, positive = activation” value was -6.8% (inactive).
With `CC(CCc1ccccc1)NCC(O)c1ccc(O)c(C(N)=O)c1` (centres undefined) the figure was -0.179% (inactive); with `CCCC1O[C@@H]2C[C@H]3[C@@H]4CCC5=CC(=O)C=C[C@]5(C)[C@H]4[C@@H](O)C[C@]3(C)[C@]2(C(=O)CO)O1` (some centres undefined), -1.83% (inactive); with `N[C@H](CO)C(=O)O`, -1.88% (inactive).
With `CNCCC=C1c2ccccc2CCc2ccccc21`, the “growth rescue, positive = activation” value is 8.47% (inactive).
